High-throughput results deposited in PubChem BioAssay by several laboratories.
pPAFAH FP inh = inhibitors of human plasma PAF acetylhydrolase (pPAFAH) | Q13093 | recombinant pPAFAH, FP-rhodamine probe fluorescence polarization | inhibition, % at 3.39 µM | hit rate 1.5% among 330,000;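 active = inhibition above the mean inhibition across the screen plus 3 SD, cut at about 25% in these data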;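 also: inhibitors block binding of the rhodamine activity-based probe so polarization drops; 0% = enzyme with DMSO and 100% = wells lacking pPAFAH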
PfM18AAP inh = PfM18AAP enzyme inhibition. recombinant PfM18AAP, H-Glu-NHMec fluorogenic cleavage. inhibition, % at 7.35 µM. hit rate 1.2% among 290,000;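 active = inhibition above the campaign mean inhibition over all tested compounds plus 3 SD, cut at about 28% in these data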;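 also: 0% = plate median of test compound wells and 100% = 2 mM ZnCl2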
PAFAH1B2 inh = inhibitors of human PAFAH1B2 | P68402 | recombinant PAFAH1B2, FP-rhodamine activity probe, fluorescence polarization | inhibition, % at 3.39 µM | hit rate 1.2% among 340,000 | AID 492953;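 active = inhibition above the mean of all tested compounds plus 3 SD, cut at about 24% in these data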;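 also: 0% = enzyme with DMSO and 100% = wells lacking PAFAH1B2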
Target sequence (P68402 whole entry, looked up): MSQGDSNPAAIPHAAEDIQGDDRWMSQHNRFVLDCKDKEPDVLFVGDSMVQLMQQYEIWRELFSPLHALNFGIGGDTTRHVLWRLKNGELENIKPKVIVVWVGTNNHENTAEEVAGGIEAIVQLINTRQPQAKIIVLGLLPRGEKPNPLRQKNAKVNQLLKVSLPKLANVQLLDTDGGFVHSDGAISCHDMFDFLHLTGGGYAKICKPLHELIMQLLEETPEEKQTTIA
DSG3 Ab inh = blocks pemphigus antibody binding to human desmoglein-3; P32926; DSG3-coupled beads, scFv-anti-DSG3-GFP binding, flow cytometry; active compounds read low; binding (percent of control), % at 10 µM; hit rate 0.48% among 310,000; AID 588358;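 active = binding more than 3 SD below its plate's average and above zero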;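 also: hits lower antibody fragment binding to DSG3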
PAFAH2 inh = PAFAH2 (human) inhibition; Q99487; recombinant PAFAH2, FP-rhodamine activity probe, fluorescence polarization; inhibition, % at 3.39 µM; hit rate 0.99% among 340,000;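 active = inhibition above the mean over all tested compounds plus 3 SD, cut at about 30% in these data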;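 also: inhibitors block probe labeling of enzyme so polarization drops; 0% = enzyme with DMSO and 100% = wells lacking PAFAH2 protein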
PAFAH1B3 inh = PAFAH1B3 (human) inhibition. AID 492972. hit rate 0.28% among 340,000. recombinant PAFAH1B3, FP-rhodamine probe, fluorescence polarization. inhibition, % at 3.39 µM;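 active = inhibition above the screen-wide average of all tested compounds plus 3 SD, cut at about 25% in these data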;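 also: 0% = enzyme with DMSO only and 100% = wells lacking PAFAH1B3 protein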
Target sequence (Q15102 whole entry, looked up): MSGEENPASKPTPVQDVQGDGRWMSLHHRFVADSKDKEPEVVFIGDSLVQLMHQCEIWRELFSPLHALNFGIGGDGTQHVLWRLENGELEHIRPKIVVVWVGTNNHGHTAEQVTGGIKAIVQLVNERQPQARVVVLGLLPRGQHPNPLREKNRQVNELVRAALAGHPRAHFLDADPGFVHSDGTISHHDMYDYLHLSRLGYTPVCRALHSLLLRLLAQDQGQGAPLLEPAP
PAFAH2 FP conf = PAFAH2 (human) inhibition, confirmed | shares compounds with PAFAH2 inh | recombinant PAFAH2, FP-rhodamine activity probe, fluorescence polarization | inhibition, % at 3.39 µM | hit rate 65% among 2,300 | AID 493030;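 active = mean inhibition over three repeats above a set limit taken from the earlier primary screen, cut at about 30% in these data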;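 also: inhibitor blocks binding of rhodamine activity probe so polarization falls; 0% = enzyme with DMSO and 100% = wells lacking PAFAH2 protein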
* marks the source's active call; other numbers are inactive results; . = no result given. Most compounds without a hit are left out; they make up all but 3.8% or so of the library.

SMILES | pPAFAH FP inh | PfM18AAP inh | PAFAH1B2 inh | DSG3 Ab inh | PAFAH2 inh | PAFAH1B3 inh | PAFAH2 FP conf
CCC(C)n1c(O)c(/C=N/NC(=O)c2ccncc2)c(=O)[nH]c1=S (stereo unspecified) | 5.8 | 5.2 | 1.1 | 99.0 | 57.9* | 5.3 | 61.8*
CCC(C)n1c(O)c(/C=N/Nc2ccccc2)c(=O)[nH]c1=S (stereo unspecified) | 9.2 | 6.5 | 6.7 | 101.0 | 40.1* | 4.2 | 8.2
CC1=NN(c2ccccc2)C(=O)C1/C=C1/C(=O)NC(=O)N(c2cccc(C)c2)C1=O (stereo unspecified) | . | 2.3 | . | . | . | . | .
CCC(C)n1c(O)c(C=NCC2CCCO2)c(=O)[nH]c1=S (stereo unspecified) | 8.6 | 3.1 | 2.2 | 112.5 | 50.9* | -7.4 | 38.2*
CCOP(=O)(Nc1ccc2c(c1)C(=NNC(N)=S)c1ccccc1-2)OCC | . | . | 3.9 | . | 9.8 | 14.3 | .
C[C@]12CCC3C(CC[C@H]4C[C@H](O)CC[C@]34C)C1CCC2=O (stereo partly specified) | 6.0 | . | 1.9 | 121.2 | 0.3 | 1.7 | .
Cc1ccc(N2C(=O)CC(=O)NC2=O)cc1Cl | -3.7 | 11.4 | 9.4 | 112.8 | 5.9 | 6.5 | .
C[C@]12CCC3C(CC[C@H]4C[C@@H](O)CC[C@]34C)C1C[C@H](Br)[C@@H]2O (stereo partly specified) | -1.2 | . | . | . | . | . | .
Cc1cc(/C=C2/C(=O)NC(=O)N(Cc3ccco3)C2=O)c(C)n1-c1ccccc1O | 10.6 | 16.3 | 5.5 | 85.1 | 31.5* | 8.2 | 25.5
CCC(C)n1c(O)c(C=NCCc2ccccc2)c(=O)[nH]c1=S (stereo unspecified) | 11.3 | 3.5 | 2.5 | . | 47.0* | 1.6 | 44.7*
CC(CN1CCOCC1)C(C#N)(c1ccccc1)c1ccccc1 (stereo unspecified) | . | . | 6.0 | 115.6 | 2.4 | 6.7 | .
CCOc1ccc(N2C(=O)/C(=C\c3cccs3)C(=O)NC2=S)cc1 | -0.8 | 4.5 | . | . | . | . | .
Cc1cccc(N2C(=O)NC(=O)/C(=C\c3ccc4c(c3)CCCN4Cc3ccccc3)C2=O)c1 | 11.3 | 2.9 | 0.5 | 633.6 | 33.3* | -18.8 | 36.9*
O=C1NC(=O)N(C2CCCCC2)C(=O)C1C1c2ccccc2C(=O)N1Cc1ccccc1 (stereo unspecified) | 3.9 | 0.0 | 16.8 | 97.5 | 45.0* | -4.6 | 41.4*
O=C1NC(=O)C(CCc2ccncc2)(CCc2ccncc2)C(=O)N1C1CCCCC1 | 5.1 | 0.7 | -0.4 | 103.1 | 1.3 | 6.5 | .
COc1ccc2c(CN3CC=C(c4ccccc4)CC3)cc(=O)oc2c1 | -1.3 | -3.7 | -0.5 | 94.6 | -0.1 | 7.8 | .
Cc1cccc(N2C(=O)NC(=O)/C(=C\c3cc(C)n(-c4sc5c(c4C#N)CCCC5)c3C)C2=O)c1C | 8.7 | 16.9 | 3.0 | 83.3 | 32.8* | 7.6 | 21.5
O=c1[nH]c(=S)n(C2CC2)c(O)c1/C=N/Nc1ccccc1 | 8.0 | 12.4 | 10.1 | 101.9 | 10.5 | 6.5 | .
CCC(C)n1c(O)c(C=NCCN2CCOCC2)c(=O)[nH]c1=S (stereo unspecified) | 7.0 | -1.7 | 2.6 | 106.2 | 25.2 | 7.1 | .
CC1=CC(=O)NP(=O)(Oc2ccc3ccccc3c2)N1 (stereo unspecified) | 3.9 | 1.9 | 5.5 | 103.1 | 44.9* | 6.5 | 23.7
c1ccc2nc(N3CCNCC3)ccc2c1 | 1.2 | . | 1.1 | 102.9 | -6.1 | -0.9 | .
CC(=O)OCC12CC(OC(=O)CC(C)C)C(C)=CC1OC1C(O)C(OC(C)=O)C2(C)C12CO2 (stereo unspecified) | . | . | 0.1 | 92.5 | 1.2 | 3.7 | .
CC12CCC(=O)C=C1CCC1C2CCC2(C)C(O)CCC12 (stereo unspecified) | 0.4 | 0.4 | -2.0 | 102.2 | 34.4* | 4.9 | -5.1
Cc1ccc(N2C(=O)NC(=O)/C(=C\c3cccn3C(C)(C)C)C2=O)cc1 | 1.1 | -12.1 | 1.3 | 106.3 | 43.0* | 14.9 | 28.6
